# Test results taken from the supplement of paper PMC12645437, “Orthogonal IMiD-Degron Pairs Induce Selective Protein Degradation in Cells” (ACS Chemical Biology, 2025).
# In all, about 8,300 sequences were measured (“log2 fold change of degron read counts, EGFP-low vs EGFP+ sorted cells (limma voom), compound-induced degradation”: median about -1.1, highest 2% from about 3.2 on). This is one part of a sample in which the highest values are shown more often than they occur.
# T1: CRBN, Q96SW2
# T1 chain: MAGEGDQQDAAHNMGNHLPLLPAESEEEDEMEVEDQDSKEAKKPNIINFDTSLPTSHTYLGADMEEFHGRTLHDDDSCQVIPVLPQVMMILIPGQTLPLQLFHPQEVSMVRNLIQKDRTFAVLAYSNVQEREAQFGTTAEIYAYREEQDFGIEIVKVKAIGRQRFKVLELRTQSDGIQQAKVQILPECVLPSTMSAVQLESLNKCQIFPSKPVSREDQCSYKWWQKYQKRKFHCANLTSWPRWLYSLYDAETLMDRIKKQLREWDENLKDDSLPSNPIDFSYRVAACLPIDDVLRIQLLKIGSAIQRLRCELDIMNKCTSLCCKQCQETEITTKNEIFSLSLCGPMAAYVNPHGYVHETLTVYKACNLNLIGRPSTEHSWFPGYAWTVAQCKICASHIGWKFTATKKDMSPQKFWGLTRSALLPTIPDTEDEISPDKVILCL
# Molecular target: T1, CRBN, Q96SW2
# Assay: log2 fold change of degron read counts, EGFP-low vs EGFP+ sorted cells (limma voom), compound-induced degradation; higher = more compound-induced degradation of the degron-EGFP fusion; degrons are variants of IKZF1/3 zinc finger 2; compound dose not given here
# Conditions: Jurkat, 18 h
# [1] = compound: compound 19 (5-tert-butyl-thalidomide)
# [2] = compound: compound 22 (5-morpholino-thalidomide)
# [3] = compound: compound 33 (diphenyl IMiD analogue)
# 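Note: pooled lentiviral library of zinc finger degron-EGFP fusions in mCherry-positive Jurkat cells, FACS-sorted after compound exposure, with degron abundance counted by next-generation sequencing.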
Sequence,log2 fold change of degron read counts [1],log2 fold change of degron read counts [2],log2 fold change of degron read counts [3],log2 fold change of degron read counts (compound: thalidomide)
"LCCNQCGFRCTQKGNLLRHIKL [46L_47C_49N_50Q_52G_53F_54R_55C_67L_, Q9UKT9]",-1.39,-1.65,-1.27,-1.01
"FTCEICGAFFTQKGNLLRHIKL [46F_47T_49E_50I_52G_53A_54F_55F_67L_, Q9UKT9]",-0.327,0.0883,0.985,1.57
"FDCNICGAFFTQKGNLLRHIKL [46F_47D_49N_50I_52G_53A_54F_55F_67L_, Q9UKT9]",-1.62,-1.63,-0.882,-0.692
"LDCEICGFECTQKGNLLRHIKL [46L_47D_49E_50I_52G_53F_54E_55C_67L_, Q9UKT9]",-1.93,-2.68,-2.74,-1.97
"FYCNICGAKFTQKGNLLRHIKL [46F_47Y_49N_50I_52G_53A_54K_55F_67L_, Q9UKT9]",1.97,2.19,-0.298,-0.655
"FMCPICGAKFTQKGNLLRHIKL [46F_47M_49P_50I_52G_53A_54K_55F_67L_, Q9UKT9]",-0.0561,0.0581,0.821,0.888
"FQCPICGAKFTQKGNLLRHIKL [46F_47Q_49P_50I_52G_53A_54K_55F_67L_, Q9UKT9]",0.535,3,0.562,3.44
"FACPICGAKFTQKGNLLRHIKL [46F_47A_49P_50I_52G_53A_54K_55F_67L_, Q9UKT9]",3.43,1.44,-1.12,0.992
"FTCPICGAKFTQKGNLLRHIKL [46F_47T_49P_50I_52G_53A_54K_55F_67L_, Q9UKT9]",0.0311,2.04,-0.046,2.35
"FMCNICGAKFTQKGNLLRHIKL [46F_47M_49N_50I_52G_53A_54K_55F_67L_, Q9UKT9]",-1.58,-1.36,-0.574,-0.374
"FCCPICGAKFTQKGNLLRHIKL [46F_47C_49P_50I_52G_53A_54K_55F_67L_, Q9UKT9]",2.65,2.05,0.122,2.09
"FQCNICGAKFTQKGNLLRHIKL [46F_47Q_49N_50I_52G_53A_54K_55F_67L_, Q9UKT9]",-1.16,1.71,-0.442,3.26
"FGCPICGAKFTQKGNLLRHIKL [46F_47G_49P_50I_52G_53A_54K_55F_67L_, Q9UKT9]",3.59,1.76,-0.616,1.31
"FVCPICGAKFTQKGNLLRHIKL [46F_47V_49P_50I_52G_53A_54K_55F_67L_, Q9UKT9]",-0.253,1.93,-0.152,2.45
"FNCPICGAKFTQKGNLLRHIKL [46F_47N_49P_50I_52G_53A_54K_55F_67L_, Q9UKT9]",2.07,0.6,-1.08,0.72
"FSCPICGAKFTQKGNLLRHIKL [46F_47S_49P_50I_52G_53A_54K_55F_67L_, Q9UKT9]",2.33,1.67,-0.456,1.28
"FWCNVCGAPFTQKGNLLRHIKL [46F_47W_49N_50V_52G_53A_54P_55F_67L_, Q9UKT9]",1.34,1.28,0.648,-0.594
"FNCNQCGRAFTQKGNLLRHIKL [46F_47N_49N_50Q_52G_53R_54A_55F_67L_, Q9UKT9]",-2.53,-3,-2.84,-2.82
"FLCNQCGRKFTQKGNLLRHIKL [46F_47L_49N_50Q_52G_53R_54K_55F_67L_, Q9UKT9]",-3.07,-2.98,-2.46,-1.94
"FTCEVCGADFTQKGNLLRHIKL [46F_47T_49E_50V_52G_53A_54D_55F_67L_, Q9UKT9]",-1.27,-0.646,-0.114,0.571
"FWCDVCGAFFTQKGNLLRHIKL [46F_47W_49D_50V_52G_53A_54F_55F_67L_, Q9UKT9]",0.953,1.36,-0.00384,-1.88
"FECNVCGAIFTQKGNLLRHIKL [46F_47E_49N_50V_52G_53A_54I_55F_67L_, Q9UKT9]",-2.34,-1.7,-0.347,0.492
"FVCEQCGAIFTQKGNLLRHIKL [46F_47V_49E_50Q_52G_53A_54I_55F_67L_, Q9UKT9]",-2.11,-2.38,-0.483,-1.05
"FRCPICGAKFTQKGNLLRHIKL [46F_47R_49P_50I_52G_53A_54K_55F_67L_, Q9UKT9]",-0.704,0.123,0.417,0.809
"FWCPICGAKFTQKGNLLRHIKL [46F_47W_49P_50I_52G_53A_54K_55F_67L_, Q9UKT9]",2.94,3.43,1.1,0.827
"FHCPICGAKFTQKGNLLRHIKL [46F_47H_49P_50I_52G_53A_54K_55F_67L_, Q9UKT9]",2.6,2.09,-0.0644,0.674
"FFCDQCGANFTQKGNLLRHIKL [46F_47F_49D_50Q_52G_53A_54N_55F_67L_, Q9UKT9]",-0.567,-0.255,-1.24,-2.4
"FSCDVCGAPFTQKGNLLRHIKL [46F_47S_49D_50V_52G_53A_54P_55F_67L_, Q9UKT9]",0.883,-0.0159,-0.896,-0.557
